Results from PubChem BioAssay (EPA / NIEHS).
Active and inactive are the calls of the source. The calls were made as follows: active = hit-call score of the fitted dose curve at least 0.9, where 1 is the maximum; inactive = score below 0.9.

Assays:
[1] = ATG_CRE_CIS: Attagene CIS-FACTORIAL HepG2 Assay for human cAMP Responsive Element (CRE) binding protein 3 (AID 2282926); conditions: HepG2 CRE cis-reporter, Attagene multiplexed mRNA; actives raise or lower the signal
Summary of the method: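 Transfected HepG2 were treated for 24 hours, then RNA was extracted and reporter cDNA amplified with sequence-specific primers. Labelled fragments were separated by capillary electrophoresis, and the CRE signal was fitted bidirectionally with DMSO as baseline.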

[2] = target: CCAAT/enhancer-binding protein beta (Homo sapiens) (UniProt P17676); assay: ATG_C_EBP_CIS: Attagene CIS-FACTORIAL HepG2 Assay for human CCAAT/Enhancer Binding Protein (C/EBP) beta (AID 2282927); conditions: HepG2 Attagene cis-factorial transcription factor reporter; actives raise or lower the signal
Summary of the method: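 Transiently transfected HepG2 (MRTU library, endogenous TF-driven promoters); 24 h dosing; total RNA → oligo(dT) RT → PCR → 6-FAM primer extension → HpaI digest → CE; fit bidirectionally vs DMSO.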

[3] = ATG_CMV_CIS: Attagene CIS-FACTORIAL HepG2 Assay for human CMV (Internal Marker) (AID 2282928); conditions: HepG2 CMV promoter reporter, transcription factor profiling; actives raise or lower the signal;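 also: endpoint acts as a background internal control marker rather than a target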
Summary of the method: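 CMV internal-marker background readout in transiently transfected HepG2 cells bearing cis-regulated reporter units. Reporter mRNA is measured 24 h after dosing by RT-PCR and capillary electrophoresis, with bidirectional fitting against DMSO.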

[4] = ATG_DR4_LXR_CIS: Attagene CIS-FACTORIAL HepG2 Assay for human Liver X Receptor (LXR), DR4 submotif (AID 2282929); conditions: HepG2 Attagene DR4 cis-reporter, mRNA transcription; actives raise or lower the signal
Summary of the method: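 HepG2 cells transiently transfected with cis-promoter-driven multiplexed reporter units (DR4 element) were dosed for 24 h. Reporter mRNA was quantified by RT-PCR, fluorescent primer extension, HpaI digestion and capillary electrophoresis; bidirectional fitting versus DMSO baseline.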

[5] = target: Aryl hydrocarbon receptor (Homo sapiens) (UniProt P35869); assay: ATG_Ahr_CIS: Attagene CIS-FACTORIAL HepG2 Assay for human Aryl Hydrocarbon Receptor (Ahr) (AID 2282930); conditions: HepG2 AhR cis-factorial reporter transcription; actives raise or lower the signal
Summary of the method: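 Read-out: reporter mRNA quantified by RT-PCR with fluorescent primer extension and capillary electrophoresis. Human HepG2 liver cells carried transfected cis-promoter reporter units and were exposed to chemical for 24 h; gain or loss fitted relative to DMSO.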

[6] = ATG_AP_1_CIS: Attagene CIS-FACTORIAL HepG2 Assay for human Activator Protein 1 (AP-1) (AID 2282931); conditions: HepG2 Attagene cis-factorial AP-1 reporter mRNA; actives raise or lower the signal
Summary of the method: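 HepG2 cells transiently transfected with cis-element-driven multiplex reporter units; 24 h compound exposure. Reporter mRNA quantified by RT-PCR, FAM-labelled fragments resolved by capillary electrophoresis; bidirectional fit versus DMSO baseline.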

[7] = ATG_AP_2_CIS: Attagene CIS-FACTORIAL HepG2 Assay for human Activator Protein 2 (AP-2) (AID 2282932); conditions: HepG2 AP-2 cis-reporter, Attagene transcription factor profiling; actives raise or lower the signal
Summary of the method: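 Multiplexed mRNA reporter assay in HepG2: cis-regulated units report endogenous factor activity after 24 h treatment. Fluorescence from capillary electrophoresis of RT-PCR products gives the signal, with DMSO as baseline.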

[8] = ATG_BRE_CIS: Attagene CIS-FACTORIAL HepG2 Assay for human Bone Morphogenetic Protein (BMP) Response Element (BRE) (AID 2282933); conditions: HepG2 BMP response element reporter, Attagene transcription factor profiling; actives raise or lower the signal
Summary of the method: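 Endogenous transcription factor activity at a BMP response element was monitored in transfected HepG2 cells 24 h after dosing. Fluorescent RT-PCR products were resolved by capillary electrophoresis, and activity was fitted in both directions versus DMSO.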

[9] = target: Retinoic acid receptor alpha (Homo sapiens) (UniProt P10276); assay: ATG_DR5_RAR_CIS: Attagene CIS-FACTORIAL HepG2 Assay for human Retinoic Acid Receptor Alpha (RARE), DR5 submotif (AID 2282934); conditions: HepG2 Attagene cis-factorial RARE DR5 reporter, mRNA; actives raise or lower the signal
Summary of the method: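 Read-out: DR5-driven reporter transcript measured by RT-PCR, 6-FAM primer extension, HpaI digest and capillary electrophoresis. Human HepG2 liver cells carry transiently transfected cis-element reporter constructs; dosing lasts 24 h. Gain or loss of signal fitted against DMSO baseline.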

[10] = target: Transcription factor E2F1 (Homo sapiens) (UniProt Q01094); assay: ATG_E2F_CIS: Attagene CIS-FACTORIAL HepG2 Assay for human E2F Transcription Factor 1 (AID 2282935); conditions: HepG2 Attagene cis-reporter, E2F reporter RNA transcripts; actives raise or lower the signal
Summary of the method: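 Measures reporter transcript levels via RT-PCR with capillary electrophoresis detection in HepG2 cells harboring cis-regulated reporter units; 24 h post-dose; bidirectional curve fitting with DMSO as baseline.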

[11] = ATG_E_Box_CIS: Attagene CIS-FACTORIAL HepG2 Assay for human Enhancer Box (E-box) (AID 2282936); conditions: HepG2 E-box cis-reporter transcription, actives raise or lower the signal
Summary of the method: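 First, HepG2 cells receive multiple cis-regulated reporter constructs by transient transfection. Next, chemicals are applied for 24 h. Finally, reporter mRNA is quantified via RT-PCR and capillary electrophoresis, with DMSO as baseline.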

[12] = ATG_M_61_CIS: Attagene CIS-FACTORIAL HepG2 Assay for M61 Transcription Factor (Internal Marker) (AID 2282937); conditions: HepG2 Attagene CIS-FACTORIAL M61 internal marker reporter; actives raise or lower the signal
Summary of the method: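 HepG2 cells transiently transfected with cis-element-driven multiple reporter transcription units, dosed for 24 h. Reporter mRNA measured by RT-PCR, 6-FAM primer-extension labelling, HpaI digestion and capillary electrophoresis; bidirectional fit versus DMSO baseline.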

[13] = ATG_EGR_CIS: Attagene CIS-FACTORIAL HepG2 Assay for human Early Growth Response 1 (EGR1) (AID 2282938); conditions: HepG2 Attagene CIS-FACTORIAL EGR reporter mRNA; actives raise or lower the signal
Summary of the method: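 HepG2 cells transiently transfected with cis-promoter-driven multiplexed reporter transcription units; reporter mRNA measured 24 h after compound dosing by RT-PCR, 6-FAM primer extension, HpaI digestion and capillary electrophoresis. Bidirectional fit versus DMSO baseline.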

[14] = ATG_M_19_CIS: Attagene CIS-FACTORIAL HepG2 Assay for M19 Transcription Factor (Internal Marker) (AID 2282939); conditions: HepG2 Attagene CIS-FACTORIAL M19 internal marker reporter; actives raise or lower the signal
Summary of the method: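 Background-control endpoint from a multiplexed HepG2 reporter panel. Cells carrying cis-regulated reporter constructs are treated 24 h, then reporter transcripts are amplified, fluorescently labelled and sized by capillary electrophoresis. DMSO defines baseline.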

[15] = ATG_Ets_CIS: Attagene CIS-FACTORIAL HepG2 Assay for human Erythroblast Transformation Specific (ETS) (AID 2282941); conditions: HepG2 ETS cis-reporter transcription, actives raise or lower the signal
Summary of the method: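 HepG2 cells transfected with multiple cis-regulated reporter units measuring endogenous ETS-driven transcription, 24 h after dosing. Reporter mRNA quantified by RT-PCR with capillary electrophoresis; bidirectional fit relative to DMSO.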

[16] = target: Hepatocyte nuclear factor 3-beta (Homo sapiens) (UniProt Q9Y261); assay: ATG_FoxA2_CIS: Attagene CIS-FACTORIAL HepG2 Assay for human Forkhead box A2 (FOXA2) (AID 2282942); conditions: HepG2 cis-reporter transcription factor activity, 24 h; actives raise or lower the signal
Summary of the method: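 HepG2 cells transiently transfected with multiple cis-regulated reporter transcription units, dosed for 24 h. Reporter mRNA measured by RT-PCR, 6-FAM labelling, HpaI digestion and capillary electrophoresis; bidirectional fitting against DMSO baseline.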

[17] = ATG_FoxO_CIS: Attagene CIS-FACTORIAL HepG2 Assay for human Forkhead box O (FoxO) (AID 2282943); conditions: HepG2 Attagene cis-reporter, FoxO element, mRNA; actives raise or lower the signal
Summary of the method: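 Read-out: fluorescence of 6-FAM-labelled reporter cDNA fragments resolved by capillary electrophoresis. Transiently transfected HepG2 cells were dosed for 24 h; activity fitted in both directions relative to DMSO controls.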

[18] = ATG_GATA_CIS: Attagene CIS-FACTORIAL HepG2 Assay for human GATA Binding Protein (AID 2282944); conditions: HepG2 GATA cis-element reporter, Attagene multiplex mRNA; actives raise or lower the signal
Summary of the method: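 Endogenous transcription factor activity was captured through cis-promoter-driven reporters in transfected HepG2 cells. After 24 h exposure, reporter transcripts were quantified by RT-PCR with fluorescent capillary electrophoresis, and responses fitted both directions against DMSO.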

[19] = ATG_GLI_CIS: Attagene CIS-FACTORIAL HepG2 Assay for human Zinc Finger Protein GLI1 (AID 2282945); conditions: HepG2, Attagene cis-factorial reporter mRNA, GLI element; actives raise or lower the signal
Summary of the method: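 Transiently transfected HepG2 cells report endogenous transcription factor activity via cis-element-driven reporter units. After 24 h compound exposure, reporter mRNA was measured by RT-PCR with capillary electrophoresis; bidirectional fitting against DMSO baseline.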

Measured: AC50

Sequence of Hepatocyte nuclear factor 3-beta (Homo sapiens) (Q9Y261 whole entry, looked up): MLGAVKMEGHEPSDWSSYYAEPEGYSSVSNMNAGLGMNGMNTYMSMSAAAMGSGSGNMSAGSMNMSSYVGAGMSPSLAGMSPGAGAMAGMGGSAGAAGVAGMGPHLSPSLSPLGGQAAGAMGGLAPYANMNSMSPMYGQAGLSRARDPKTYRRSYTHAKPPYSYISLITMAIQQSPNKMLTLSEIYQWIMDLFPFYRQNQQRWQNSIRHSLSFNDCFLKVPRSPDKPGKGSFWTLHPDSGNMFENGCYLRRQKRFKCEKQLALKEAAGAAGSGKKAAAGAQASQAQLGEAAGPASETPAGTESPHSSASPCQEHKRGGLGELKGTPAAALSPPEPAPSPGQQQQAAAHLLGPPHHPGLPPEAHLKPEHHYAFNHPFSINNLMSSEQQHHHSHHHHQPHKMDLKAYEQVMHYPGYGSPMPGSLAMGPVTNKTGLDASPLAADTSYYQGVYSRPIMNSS
Sequence of Aryl hydrocarbon receptor (Homo sapiens) (P35869 whole entry, looked up): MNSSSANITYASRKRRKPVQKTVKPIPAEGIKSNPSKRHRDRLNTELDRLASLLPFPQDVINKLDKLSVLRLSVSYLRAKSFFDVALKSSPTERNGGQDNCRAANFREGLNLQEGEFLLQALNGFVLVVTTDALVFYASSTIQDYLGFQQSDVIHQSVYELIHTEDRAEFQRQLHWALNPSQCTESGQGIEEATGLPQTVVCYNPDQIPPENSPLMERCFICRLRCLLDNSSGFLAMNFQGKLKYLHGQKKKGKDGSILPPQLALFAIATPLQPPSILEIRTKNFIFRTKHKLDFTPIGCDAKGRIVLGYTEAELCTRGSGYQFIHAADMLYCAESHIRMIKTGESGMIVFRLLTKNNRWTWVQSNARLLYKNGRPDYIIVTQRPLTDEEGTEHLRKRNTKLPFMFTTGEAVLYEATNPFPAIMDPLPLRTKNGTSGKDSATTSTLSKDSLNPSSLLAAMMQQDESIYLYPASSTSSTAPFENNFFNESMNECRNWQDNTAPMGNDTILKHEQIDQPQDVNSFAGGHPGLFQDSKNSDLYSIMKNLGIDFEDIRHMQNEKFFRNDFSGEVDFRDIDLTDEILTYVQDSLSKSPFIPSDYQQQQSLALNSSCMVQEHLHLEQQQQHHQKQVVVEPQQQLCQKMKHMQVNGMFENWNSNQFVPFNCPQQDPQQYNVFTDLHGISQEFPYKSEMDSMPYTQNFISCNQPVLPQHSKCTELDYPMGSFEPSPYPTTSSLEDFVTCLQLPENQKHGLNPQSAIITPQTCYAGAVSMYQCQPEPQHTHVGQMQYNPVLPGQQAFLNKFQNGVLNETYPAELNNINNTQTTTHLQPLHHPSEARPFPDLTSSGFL
Sequence of Retinoic acid receptor alpha (Homo sapiens) (P10276 whole entry, looked up): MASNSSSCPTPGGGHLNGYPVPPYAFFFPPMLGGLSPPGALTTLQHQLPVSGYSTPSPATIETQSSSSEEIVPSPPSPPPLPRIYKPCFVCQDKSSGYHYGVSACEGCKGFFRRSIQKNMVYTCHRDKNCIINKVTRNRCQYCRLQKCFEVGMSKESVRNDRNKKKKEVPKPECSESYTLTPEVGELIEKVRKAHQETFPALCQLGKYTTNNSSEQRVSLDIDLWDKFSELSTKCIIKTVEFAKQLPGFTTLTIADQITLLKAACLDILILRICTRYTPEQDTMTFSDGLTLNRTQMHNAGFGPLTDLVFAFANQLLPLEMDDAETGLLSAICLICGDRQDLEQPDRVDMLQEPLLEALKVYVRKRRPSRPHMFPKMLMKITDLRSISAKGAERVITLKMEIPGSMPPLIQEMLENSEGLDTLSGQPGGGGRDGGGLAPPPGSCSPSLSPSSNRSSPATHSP
Sequence of CCAAT/enhancer-binding protein beta (Homo sapiens) (P17676 whole entry, looked up): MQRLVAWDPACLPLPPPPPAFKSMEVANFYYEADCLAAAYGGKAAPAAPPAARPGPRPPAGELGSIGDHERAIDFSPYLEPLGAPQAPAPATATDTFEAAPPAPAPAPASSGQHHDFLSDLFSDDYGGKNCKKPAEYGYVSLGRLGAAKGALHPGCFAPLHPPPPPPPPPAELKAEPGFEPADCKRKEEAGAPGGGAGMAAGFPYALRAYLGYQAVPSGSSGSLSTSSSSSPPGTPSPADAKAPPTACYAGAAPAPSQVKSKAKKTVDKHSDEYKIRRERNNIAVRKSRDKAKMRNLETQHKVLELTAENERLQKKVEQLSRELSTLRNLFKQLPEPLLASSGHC
Sequence of Transcription factor E2F1 (Homo sapiens) (Q01094 whole entry, looked up): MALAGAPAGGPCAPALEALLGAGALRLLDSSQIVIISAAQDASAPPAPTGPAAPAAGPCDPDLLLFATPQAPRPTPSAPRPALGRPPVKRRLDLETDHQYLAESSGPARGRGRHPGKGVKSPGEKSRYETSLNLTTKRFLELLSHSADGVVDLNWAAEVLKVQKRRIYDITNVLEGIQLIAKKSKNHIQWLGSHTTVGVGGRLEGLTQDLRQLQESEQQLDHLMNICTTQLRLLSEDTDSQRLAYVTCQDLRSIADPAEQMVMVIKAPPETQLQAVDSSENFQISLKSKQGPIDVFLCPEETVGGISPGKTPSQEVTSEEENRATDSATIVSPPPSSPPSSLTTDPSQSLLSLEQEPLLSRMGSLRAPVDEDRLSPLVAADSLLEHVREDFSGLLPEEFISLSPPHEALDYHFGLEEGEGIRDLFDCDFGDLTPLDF

Cc1cccc(Nc2ccccc2C(=O)O)c1C
inactive: [1] | [2] | [3] | [4] | [5] | [6] | [7] | [8] | [9] | [10] | [11] | [12] | [13] | [14] | [15] | [16] | [17] | [18] | [19]

CCCCCC=CCC(=O)OC
inactive: [1] | [2] | [3] | [4] | [5] | [6] | [7] | [8] | [9] | [10] | [11] | [12] | [13] | [14] | [15] | [16] | [17] | [18] | [19]

O=C(O)c1cn(-c2ccc(F)cc2)c2cc(N3CCNCC3)c(F)cc2c1=O
inactive: [1] | [2] | [3] | [4] | [5] | [6] | [7] | [8] | [9] | [10] | [11] | [12] | [13] | [14] | [15] | [16] | [17] | [18] | [19]

Nc1nc2ccc([N+](=O)[O-])cc2s1
inactive: [1] | [2] | [3] | [4] | [6] | [7] | [9] | [10] | [11] | [12] | [13] | [14] | [15] | [16] | [17] | [18] | [19]
active: [5] 5.26 µM | [8] 100 µM

C/C=C(\C)C(=O)OCc1ccccc1
inactive: [1] | [2] | [3] | [4] | [5] | [6] | [7] | [8] | [9] | [10] | [11] | [12] | [13] | [14] | [15] | [16] | [17] | [18] | [19]

COCCCOc1ccnc(CS(=O)c2nc3ccccc3[nH]2)c1C (configuration not stated)
active: [5] 14.7 µM
inactive: [1] | [2] | [3] | [4] | [6] | [7] | [8] | [9] | [10] | [11] | [12] | [13] | [14] | [15] | [16] | [17] | [18] | [19]

O=C1C(c2[nH]c3ccc(S(=O)(=O)O)cc3c2O)=Nc2ccc(S(=O)(=O)O)cc21
inactive: [1] | [2] | [3] | [4] | [6] | [7] | [8] | [9] | [10] | [11] | [12] | [13] | [14] | [15] | [16] | [17] | [18] | [19]
active: [5] 27.6 µM

CCCCNC(=O)NS(=O)(=O)c1ccc(N)cc1
inactive: [1] | [2] | [3] | [4] | [5] | [6] | [7] | [8] | [9] | [10] | [11] | [12] | [13] | [14] | [15] | [16] | [17] | [18] | [19]
